The record followed here is PubChem BioAssay (EPA / NIEHS).

Several values for one entry are separate records, joined by “and”; a condition that tells them apart may be missing. Equal entries are not always repeated. Results filed as inconclusive are left out. A structure can be active in one record and inactive in another. Activity calls are given as the source filed them. Rule for the calls, unless noted: active = hit-call score of the fitted dose curve at least 0.9, where 1 is the maximum; inactive = score below 0.9.

Test [1] can be described thus: BSK_BT_PBMCCytotoxicity: PBMC Cytotoxicity Assessment in the BioMAP Diversity Plus: BT Assay (AID 2284225).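 Note: PBMC viability measured by Alamar Blue dye reduction fluorescence.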 To be noted: primary human B cells with PBMC. Summed up:
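75,000 cells/well; cpd 1 h → SEB + TSST-1 (20 ng/mL final each) → 90 h → Alamar Blue 6 h → fluor. 546/580 nm. DMSO = neg. control/baseline.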

Read-out in test [2]: Secreted IgG (sIgG), gene 3500
In words: BSK_BT_sIgG: BioMAP Diversity Plus: BT Assay for Secreted IgG (sIgG) Biomarker Activity (AID 2284226). The settings on record: primary human B cells with PBMC. The procedure, abridged: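 B cells co-cultured with PBMC were dosed with chemical and secreted IgG quantified by ELISA at 24 h. Activity was fitted in the positive direction relative to DMSO as negative control and baseline.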

Read-out in test [3]: Interleukin 6 (IL6), IL6 (gene 3569)
The experiment in a line: BSK_BT_xIL6: BioMAP Diversity Plus: BT Assay for Interleukin 6 (IL6) Biomarker Activity (AID 2284228). To be noted: primary human B cells with PBMC. Summed up:
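B cells and peripheral blood mononuclear cells (human primary co-culture) were dosed with chemical, and after 24 h IL-6 released into the medium was measured by Luminex xMAP. Responses were analysed as gain of signal over DMSO control.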

Read-out in test [4]: Tumor necrosis factor (Homo sapiens) (UniProt P01375)
The experiment in a line: BSK_BT_xTNFa: BioMAP Diversity Plus: BT Assay for Tumor necrosis factor alpha (TNF-alpha) Biomarker Activity (AID 2284230). To be noted: primary human B cells with PBMC. Summed up: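 Human primary co-culture of B cells and peripheral blood mononuclear cells; TNF-alpha in supernatant, 24 h post-dose, Luminex multiplex; DMSO = baseline.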

The nature of test [5]: UKN2_HCS_IMR90_neural_migration: University of Konstanz (UKN) Leist Lab Neural Crest Cell Migration Assay in human induced IMR90 Pluripotent Stem Cells (UKN2) (AID 2284204). The settings on record: actives raise or lower the signal. Summed up: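 iPSC-derived IMR90 neural crest cells on PLO/laminin/fibronectin were seeded around silicone stoppers; after stopper removal, migration in N2-S medium with EGF and FGF ran 24 h before 24 h chemical exposure. Calcein-AM/Hoechst high-content imaging; bidirectional fit versus DMSO.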

A short description of test [6]: UKN4_HCS_LUHMES_neurite_outgrowth: University of Konstanz (UKN) Leist Lab Neurite Outgrowth Assay in human LUHMES cells (UKN4) (AID 2284206). To be noted: actives raise or lower the signal. The procedure, abridged: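 LUHMES neuronal precursors differentiated 2 days, replated without cAMP/GDNF, then exposed to chemicals for 24 h. Neurite area imaged by high-content microscopy after calcein-AM staining; Hoechst H-33342 marks viability. Bidirectional fit versus DMSO.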

The nature of test [7]: IUF_NPC1b_proliferation_BrdU_72hr: Leibniz Research Institute for Environmental Medicine (IUF) 72-hour Neural Progenitor Cell Bromodeoxyuridine (BrdU) Proliferation Assay (NPC1b) (AID 2284207). The procedure, abridged:
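hNPC spheres (primary, GW 16-19 fetal cortex), single sphere/well, EGF+FGF medium; 72 h compound, no renewal; BrdU pulse last 16 h; luminescent ELISA; activity vs DMSO baseline; growth-factor withdrawal as positive control.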

Test [8] is described as follows: IUF_NPC1a_proliferation_area_72hr: Leibniz Research Institute for Environmental Medicine (IUF) 72-hour Neural Progenitor Cell Proliferation Area Assay (NPC1a) (AID 2284208). The procedure, abridged: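 Spheres of 0.3 mm are plated singly in growth-factor medium and exposed from day 0. After three days at 37C and 5% CO2, sphere area is measured by phase contrast imaging, with activity referenced to DMSO.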

Test [9] in a line: IUF_NPC1_viability_72hr: Viability Assessment at 72 hours in the Leibniz Research Institute for Environmental Medicine (IUF) Neural Progenitor Cell Proliferation Assay (NPC1) (AID 2284209). The procedure, abridged:
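Human fetal-cortex neural progenitor spheres (0.25–0.35 mm, one per well) grown in EGF/FGF proliferation medium at 37C, pH 7.2-7.6, exposed 72 h without renewal; viability read as alamar blue resazurin-to-resorufin fluorescence relative to DMSO.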

Test [10] is described as follows: CCTE_Mundy_HCI_Cortical_Synap_Neur_Matur_NeuriteSpotCountPerNeuriteLength: CCTE's Synaptogenesis and Neurite Maturation Assay in rat cortical cells for Neurite Spot Count per Neurite Length, Mundy Lab (AID 2284210). Summed up: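 Rat primary cortical cultures, glia arrested with AraC at DIV 5, were dosed with media change at DIV 7 and fixed at DIV 12. Synaptophysin puncta per MAP2-labelled neurite length were quantified by high-content imaging versus DMSO.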

Test [11] in a line: CCTE_Mundy_HCI_Cortical_Synap_Neur_Matur_BPCount: CCTE's Synaptogenesis and Neurite Maturation Assay in rat cortical cells for Branch Point Count, Mundy Lab (AID 2284211). The procedure, abridged:
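Branch point number is quantified by automated imaging of fluorescently labelled neurites and synapses in rat primary cortical neurons exposed from DIV 7 to DIV 12. Activity is analysed relative to DMSO negative control.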

Test [12] can be described thus: CCTE_Mundy_HCI_Cortical_NOG_NeuriteCount: CCTE's Neurite Outgrowth Assay in rat cortical cells for Neurite Count, Mundy Lab (AID 2284212).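 Note: cells fixed about two days after chemical exposure began.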 Summed up: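 Neurite number per cell from high-content imaging of betaIII-tubulin immunostaining, with Hoechst nuclear counterstain.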
Test [13] is described as follows: CCTE_Mundy_HCI_Cortical_NOG_NeuriteLength: CCTE's Neurite Outgrowth Assay in rat cortical cells for Neurite Length, Mundy Lab (AID 2284213). Summed up:
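Neurite length was read by high-content imaging of βIII-tubulin-labelled neurites in rat primary cortical cultures. Activity was fitted relative to DMSO.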

Test [14] can be described thus: CCTE_Mundy_HCI_Cortical_Synap_Neur_Matur_NeuriteLength: CCTE's Synaptogenesis and Neurite Maturation Assay in rat cortical cells for Neurite Length, Mundy Lab (AID 2284214). Summed up:
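Rat primary cortical cells were plated, treated with AraC at DIV 5 to arrest glial growth, then chemical-dosed with media change at DIV 7 through DIV 12. Fixed cells stained for MAP2, synaptophysin and Hoechst; neurite length quantified by high-content imaging.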

Test [15] is described as follows: CCTE_Mundy_HCI_Cortical_Synap_Neur_Matur_NeuriteSpotCountPerNeuron: CCTE's Synaptogenesis and Neurite Maturation Assay in rat cortical cells for Neurite Spot Count per Neuron Count, Mundy Lab (AID 2284215). The procedure, abridged:
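Rat cortical primary cultures; AraC DIV 5 to arrest glia; dosing + media change DIV 7; fixed DIV 12. Anti-MAP2/anti-synaptophysin, Hoechst nuclei; HCI puncta count per neuron, positive fitting direction vs DMSO.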

A short description of test [16]: CCTE_Mundy_HCI_Cortical_Synap_Neur_Matur_SynapseCount: CCTE's Synaptogenesis and Neurite Maturation Assay in rat cortical cells for Synapse Count, Mundy Lab (AID 2284218). The procedure, abridged:
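Rat primary cortical cells in 96-well plates received AraC at DIV 5 and were dosed with chemicals at DIV 7 with media change, through DIV 12 (288.33 h). Synapses per neuron counted by high-content imaging of MAP2/synaptophysin/Hoechst staining, versus DMSO baseline.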

Test [17] can be described thus: CCTE_Mundy_HCI_Cortical_Synap_Neur_Matur_NeuriteCount: CCTE's Synaptogenesis and Neurite Maturation Assay in rat cortical cells for Neurite Count, Mundy Lab (AID 2284222).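 For outcome: exposure from day 7 to day 12 in vitro with readout at day 12.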 The procedure, abridged:
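Primary rat cortical cells were plated, treated with AraC at DIV 5, then exposed to chemicals from DIV 7 through DIV 12. After fixation and immunostaining for MAP2 and synaptophysin, imaging quantified neurites, with DMSO as the negative control.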

The nature of test [18]: CCTE_Mundy_HCI_Cortical_Synap_Neur_Matur_CellBodySpotCount: CCTE's Synaptogenesis and Neurite Maturation Assay in rat cortical cells for Cell Body Spot Count, Mundy Lab (AID 2284223). Summed up: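 Rat cortical neurons; AraC @ DIV 5; dose + media change DIV 7; fix DIV 12; anti-MAP2/anti-synaptophysin IF, Hoechst; HCI count of soma synaptophysin puncta/neuron; DMSO = negative control.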

A short description of test [19]: CCTE_Mundy_HCI_hNP1_Pro_ResponderAvgInten: CCTE's Proliferation Assay in human neuroprogenitor cells, Mundy Lab (AID 2284224; active = hit-call score of the fitted dose curve at least 0.9, where 1 is the maximum;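 note: human neural progenitor cells hNP1 derived from WA09 embryonic stem cells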). Summed up:
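Human neuroprogenitors (hNP1, WA09 lineage) receive test chemical after 40 to 44 hours of attachment. A four-hour BrdU pulse begins twenty hours later, followed by fixation and high content imaging; signal is referenced to DMSO controls.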

Test [20] is described as follows: TAMU_PeakParms_SingleDonor1434_Chronotropy: Texas A&M University (TAMU) 1.5-hr Human Induced Pluripotent Stem Cell (iPSC)-derived Cardiomyocytes Calcium (Ca+2) Flux Assay for Cardiotoxicity: Chronotropy (changes in peak frequency) (AID 2284217). The settings on record: actives raise or lower the signal. The procedure, abridged:
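iPSC-CMs, donor 1434; 4 conc (0.2–100 uM), 0.5% v/v DMSO, 90 min, 37C/5% CO2; Ca2+ flux fluorescence → peak.freq.avg; peak.freq.avg = 0 dropped; bidirectional fit vs DMSO; EC05 POD.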

Sequence of Tumor necrosis factor (Homo sapiens) (P01375 whole entry, looked up): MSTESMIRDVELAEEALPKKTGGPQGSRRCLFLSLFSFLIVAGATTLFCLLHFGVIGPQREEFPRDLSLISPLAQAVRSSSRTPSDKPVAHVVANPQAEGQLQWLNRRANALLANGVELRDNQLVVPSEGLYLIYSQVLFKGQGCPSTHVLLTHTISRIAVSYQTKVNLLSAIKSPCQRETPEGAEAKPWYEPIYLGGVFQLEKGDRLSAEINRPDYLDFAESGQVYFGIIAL

Regarding `COc1ccccc1NC(=O)CC(C)=O`, the outcome in [1], in [2], in test [3] and in [4] was inactive.

For the molecule `CCCCCCCCCCCCS`, the outcome in [1], in test [2], in test [3] and in [4] was inactive.

On to `CC(=O)CCC=C(C)CCC=C(C)C`, for which the outcome in test [1], in test [3] and in test [4] was inactive. In addition, the AC50 (commonly the midpoint of the concentration-response curve, whichever way the signal moves) in test [2] was 20 µM (active).

On to `OCCN1CCOCC1`, for which the result in [1], in test [2], in test [3] and in test [4] was inactive.

Turning to `C=C(C)C(=O)OCCC(F)(F)C(F)(F)C(F)(F)C(F)(F)C(F)(F)C(F)(F)C(F)(F)C(F)(F)F`, the result in test [1], in test [2], in [3] and in test [4] was inactive.

As for `CC(C)Cc1ccc(C(C)C(=O)O)cc1` (stereo not drawn), the call in test [5], in test [6], in [7], in [8], in test [9] and in test [10] was inactive. The molecule was classed as inactive in test [11], in test [12], in [13], in test [14], in test [15] and in test [16]. The molecule was classed as inactive in test [17], in test [18], in test [19], in test [1], in [2] and in test [3]. For the same molecule, the result in [4] was inactive.

As for `CC1=CC(C)C(C=O)C(C)C1` (stereo not drawn) (tested in a mixture with another compound), the result in test [1], in test [2], in [3] and in test [4] was inactive.

As for `OCC(F)(OC(F)(F)C(F)(OC(F)(F)C(F)(F)C(F)(F)F)C(F)(F)F)C(F)(F)F` (stereo not drawn), the AC50 in test [1] is 2.62 µM (active) and 5.68 µM (active); in [2], 5.29 µM (active); in test [4] it was 4.92 µM (active). The result in [2], in test [3] and in [4] was inactive.

`CCCCCCCCCC(=O)OCC`: the result in test [1], in test [2], in test [3] and in test [4] was inactive.

In the case of `O=C1OC2(c3ccc(O)cc3Oc3cc(O)ccc32)c2ccccc21`, the result in test [1], in test [3] and in test [4] was inactive. In addition, the AC50 in test [2] is 35.5 µM (active).

Consider `CC=CC(=O)C1=C(C)C=CCC1(C)C`, for which the result in test [1], in [2], in test [3] and in test [4] was inactive.

Turning to `N#CCCNCCC#N`, the molecule was called inactive in test [10], in [11], in [12], in test [13], in [14] and in [15]. The result in [20], in test [16], in [17] and in test [18] was inactive.

As to `O=C(O)C(F)(F)C(F)(F)C(F)(F)C(F)(F)C(F)(F)C(F)(F)C(F)(F)C(F)F`, in test [1], the AC50 is 19.8 µM (active). For the same molecule, the outcome in test [1], in test [2], in test [3] and in test [4] was inactive.

As to `CCCCC(CC)COC(=O)COc1ccc(Cl)cc1C` (stereo not drawn), the molecule was classed as inactive in [5], in [8], in test [9], in test [12] and in [13]. The AC50 in test [7] is 0.0137 µM (active); in test [10] it was 24.2 µM (active); in test [11], 15.7 µM (active); in test [14], 14.1 µM (active); in [15], 16.3 µM (active); in test [16], 16.4 µM (active). Moreover, the AC50 in [17] was 17.1 µM (active); in test [18] it was 25 µM (active).

Turning to `c1ccc2c(c1)-c1ccc3ccc4cccc5cc-2c1c3c45`, the result in test [1], in test [2] and in test [4] was inactive. Moreover, the concentration at half-maximal activity (AC50) in test [3] is 0.0398 µM (active).
